Measured values reported in PubChem BioAssay AID1159580 (chemical genetic matrix, 2015).
Hit rate of the full screen: of about 5,500 compounds, about 2,000 (36%) were called active. Another 18% or so got no clear call; they are omitted. Cut-off read from the data, not from the text of the source: active = normalized growth mostly below about 0.91 (no sharp cut-off); inconclusive = no clear call, values can overlap the other calls; inactive = mostly above about 0.92. The list shows a part of the results.

Test: chemical genetic growth profiling, strain panel (AID 1159580);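 note: tested at 20 µM; growth read once vehicle control cultures reached saturation at 30 °C; 1 = growth at the plate median or of vehicle wells; lower values mean less growth of the strain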
Conditions: S. cerevisiae deletion strains, growth OD

Measured: normalized growth

CN1CCC23CCCC[C@H]2C1Cc1ccc(O)cc13 (stereo partly drawn)
inactive: locus YAL040C, strain CLN3, hits give low values 1.01 | locus YCL061C, strain MRC1 (second series), hits give low values 1 | locus YDR363W, strain ESC2, hits give low values 1.03 | locus YER002W, strain NOP16, hits give low values 0.998 | locus YGR229C, strain SMI1, hits give low values 1.04 | locus YJR075W, strain HOC1, hits give low values 1.01 | locus YNL153C, strain GIM3, hits give low values 1.02 | locus YNL175C, strain NOP13, hits give low values 1.01 | locus YNL197C, strain WHI3, hits give low values 1.05 | locus YNL224C, strain SQS1, hits give low values 1.01 | locus YNL322C, strain KRE1, hits give low values 1.02 | locus YOR083W, strain WHI5 (second series), hits give low values 0.989 | locus YPL055C, strain LGE1, hits give low values 0.998
